Screening data as filed in PubChem.
Hits are enriched below; roughly 1.8% of the tested compounds scored in any of these assays.
PfHsp40 rescue – compounds rescuing yeast from Plasmodium falciparum HSP40 toxicity. growth rescue, % at 12.5 µM. 340,000 tested, 0.68% active. S. cerevisiae expressing PfHsp40, growth rescue, ATP luminescence; in the data active means growth rescue above about 28%, passing the limit was not always enough;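 further: yeast W303a lacking pdr1 and pdr3 grown in galactose medium; growth measured after three days at 30 °C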
Sa RN4220 lethal – S. aureus RN4220 growth inhibition. inhibition, % (concentration not given with the values). OD600, 16 h. 330,000 tested, 0.33% active; in the data active means inhibition above about 85%;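 further: plate controls were untreated cells for no effect and reference antibiotic for full effect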
DUSP3 inh – inhibitors of human VHR1 phosphatase (DUSP3). P51452. recombinant VHR phosphatase, pNPP absorbance. inhibition, % at 13.3 µM. 290,000 tested, 0.52% active. AID 1654; in the data active means inhibition above about 50%
Target sequence (P51452 whole entry, looked up): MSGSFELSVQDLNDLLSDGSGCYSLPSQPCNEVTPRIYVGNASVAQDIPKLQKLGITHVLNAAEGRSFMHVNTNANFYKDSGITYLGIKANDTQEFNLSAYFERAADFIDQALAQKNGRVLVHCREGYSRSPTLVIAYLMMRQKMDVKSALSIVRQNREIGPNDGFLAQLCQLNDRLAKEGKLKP
Sa ugtP lethal – growth inhibition of S. aureus ugtP deletion strain | S. aureus RN4220 ugtP deletion, OD600 growth, 16 h | growth inhibition, % (concentration not given with the values) | 330,000 tested, 0.54% active | AID 1259309; in the data active means growth inhibition above about 68%;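 further: plate controls were untreated wells for no effect and antibiotic for full effect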
Mtb hypoxia rep – inhibitors of hypoxia-regulated fluorescent reporter in Mycobacterium tuberculosis; fluorescence inhibition, % (no concentration beside the values); 300,000 tested, 0.1% active; M. tuberculosis hypoxia-regulated fluorescent reporter, fluorescence; AID 1159583; in the data active means fluorescence inhibition mostly above about 23%, no sharp cut-off; inactive means mostly below about 17%
PriA SSB inh – K. pneumoniae PriA-SSBct interaction inhibition; AlphaScreen SSBct-PriA binding, biotinylated peptide; inhibition, % at 33 µM; 430,000 tested, 0.6% active; in the data active means inhibition mostly above about 37%, no sharp cut-off; inactive means mostly below about 20%;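 further: plate controls were negative control peptide for no effect and reference peptide for full effect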
* hit, by the source's call; ! = repeats disagree.

How did Nc1ccccc1C(=O)NNC1CC(=O)N(Cc2ccccc2)C1=O (configuration not stated) do in these assays?
PriA SSB inh: -3.0

Results for CCN(C(=O)CSc1nncn1-c1ccccc1)c1c(N)n(Cc2ccccc2)c(=O)[nH]c1=O ?
PfHsp40 rescue: 26.7*; Sa RN4220 lethal: 3.5; DUSP3 inh: -9.6; Sa ugtP lethal: 5.2; Mtb hypoxia rep: 10.2; PriA SSB inh: -7.8

What do the screens show for `O=C(NCCn1ccc(-c2cccs2)n1)c1c(F)cccc1F`?
PriA SSB inh: -11.0

Results for CCCOc1ccc2c(C)c(CC(=O)OC)c(=O)oc2c1 ?
PfHsp40 rescue: 0.4; Sa RN4220 lethal: 5.4; DUSP3 inh: 16.9; Sa ugtP lethal: -2.6; PriA SSB inh: -8.3

How did Cc1nc2c(sc3cccc(F)c32)c(=O)n1CC(=O)NCCC1=CCCCC1 do in these assays?
PriA SSB inh: -23.0

How did CCN1C(=Cc2ccc3ccccc3[n+]2CCCS(=O)(=O)[O-])C=Cc2cc(C)ccc21 do in these assays?
PriA SSB inh: 2.1

Results for Cc1nnc(NC(=O)CSc2ncc(-c3ccccc3)[nH]2)s1 ?
PfHsp40 rescue: -1.4; Sa RN4220 lethal: 2.5; DUSP3 inh: -3.9; Sa ugtP lethal: 4.5; Mtb hypoxia rep: -9.4; PriA SSB inh: 2.8

Results for CCOc1ccc(C(O)=C2C(=O)C(=O)N(CCN(C)C)C2c2cc(OC)ccc2OC)cc1Cl (configuration not stated) ?
PriA SSB inh: -10.2

Results for O=Cc1c(OCc2ccccc2)ccc2ccccc12 ?
PfHsp40 rescue: 100.5*; Sa RN4220 lethal: 0.2; DUSP3 inh: 12.1; Sa ugtP lethal: 34.6; Mtb hypoxia rep: -9.5; PriA SSB inh: -3.0

Results for CNC(=S)N(CCc1c(C)[nH]c2ccc(OC)cc12)Cc1ccco1 ?
PfHsp40 rescue: -0.7; Sa RN4220 lethal: 3.5; DUSP3 inh: 56.9*; Sa ugtP lethal: -8.0; Mtb hypoxia rep: -1.5; PriA SSB inh: 2.6

What do the screens show for `O=S(=O)(Nc1ccc(Br)cc1)N1CCCCCC1`?
PriA SSB inh: -11.0

Results for COC(=O)c1ccc(NC(=O)COc2cccc3c2OC(C)(C)C3)cc1 ?
PfHsp40 rescue: 6.1; Sa RN4220 lethal: 5.5; Sa ugtP lethal: 11.0; Mtb hypoxia rep: 10.9; PriA SSB inh: 46.3*!

Results for CC(=O)N(C)c1ccc(OCC(O)Cn2cc(/C=N\NC(N)=O)c3ccccc32)cc1 (configuration not stated) ?
PriA SSB inh: 3.0

What do the screens show for `Cc1ccccc1NC(=S)c1ccc2ccccc2n1`?
PfHsp40 rescue: 2.5; Sa RN4220 lethal: -6.1; DUSP3 inh: 3.9; Sa ugtP lethal: 19.6; Mtb hypoxia rep: 0.7; PriA SSB inh: 65.0*!

Results for COc1cccc2c1C(=O)c1c(O)c3c(c(O)c1C2=O)CC(O)(C(C)=O)CC3OC1CC(N(C)C)C(O)C(C)O1 (configuration not stated) ?
PfHsp40 rescue: 400.8*; PriA SSB inh: 14.8

How did COc1cc(C(=O)Nc2nc3c(s2)CCCC3)ncn1 do in these assays?
PriA SSB inh: -31.0

What do the screens show for `Cc1cc(=O)[nH]c2cc(O)ccc12`?
PfHsp40 rescue: -1.0; Sa RN4220 lethal: 1.6; DUSP3 inh: -20.3; Sa ugtP lethal: 2.5; Mtb hypoxia rep: 13.3; PriA SSB inh: 1.3

What do the screens show for `CC(=O)Nc1ccc(NC(=O)CSc2ccc(NC(=O)c3cccc(F)c3)nn2)cc1`?
PriA SSB inh: -17.0

Results for CN=c1scc(-c2ccccc2F)n1/N=C/c1ccc(O)c(O)c1O ?
PfHsp40 rescue: 30.1*; DUSP3 inh: 29.7

How did Cn1c(=O)c2sccc2n2c(CCCC(=O)NCc3ccc(F)cc3)nnc12 do in these assays?
PfHsp40 rescue: -0.5; Sa RN4220 lethal: 0.1; DUSP3 inh: 59.7*; Sa ugtP lethal: -5.1; Mtb hypoxia rep: -11.9; PriA SSB inh: -14.3

How did N#CC(c1ccc(Cl)cc1)c1ccc2c(C(F)(F)F)cc(C(F)(F)F)nc2n1 (configuration not stated) do in these assays?
PfHsp40 rescue: -0.4; Sa RN4220 lethal: 100.5*; DUSP3 inh: 39.1; Sa ugtP lethal: 100.9*; PriA SSB inh: 23.4

How did CCn1nc(C)cc1-c1nnc(Sc2ncc([N+](=O)[O-])s2)n1C do in these assays?
PfHsp40 rescue: 4.2; Sa RN4220 lethal: 48.3; DUSP3 inh: 13.8; Sa ugtP lethal: 90.6*; Mtb hypoxia rep: 16.0; PriA SSB inh: -30.6

How did Fc1cccc2sc(Nc3nnc(-c4ccco4)o3)nc12 do in these assays?
PfHsp40 rescue: 74.1*; Sa RN4220 lethal: 49.6; DUSP3 inh: -22.1; Sa ugtP lethal: 38.1; Mtb hypoxia rep: -63.0; PriA SSB inh: -12.7

What do the screens show for `COc1ccc(S(=O)(=O)N(C)CC(=O)N2CCN(C)CC2)cc1Cl`?
PfHsp40 rescue: 0.5; Sa RN4220 lethal: 4.6; DUSP3 inh: 52.8*; Sa ugtP lethal: 13.5; Mtb hypoxia rep: -4.3; PriA SSB inh: -4.8

Results for CC(C(=O)O)N(C(=O)c1ccccc1)c1ccc(F)cc1 (configuration not stated) ?
PfHsp40 rescue: -0.3; Sa RN4220 lethal: 3.6; DUSP3 inh: 52.9*; Sa ugtP lethal: 5.6; Mtb hypoxia rep: -5.2; PriA SSB inh: -14.5

What do the screens show for `Cc1csc2ncc(C(=O)Nc3nc(-c4ccccn4)cs3)c(=O)n12`?
PriA SSB inh: 50.6

How did COc1cc(OC)c(C(=O)Nc2ccc(C(=O)c3ccccc3)cc2)cc1OC do in these assays?
PfHsp40 rescue: 154.0*; Sa RN4220 lethal: 4.1; DUSP3 inh: -0.7; Sa ugtP lethal: 6.6; Mtb hypoxia rep: -4.0; PriA SSB inh: -6.4

How did Cc1ncoc1C(=O)N1CCCC(C(=O)c2ccc(Oc3ccccc3)cc2)C1 (configuration not stated) do in these assays?
PfHsp40 rescue: 0.9; Sa RN4220 lethal: 2.7; DUSP3 inh: 30.9; Sa ugtP lethal: -9.6; Mtb hypoxia rep: 8.8; PriA SSB inh: -4.3

Results for Cc1cc(NC(=O)C(=O)NCC2CCN(Cc3ccccc3)CC2)no1 ?
PriA SSB inh: -9.0

How did CCCCCOc1ccc(CSc2n[nH]c(C)n2)cc1 do in these assays?
PfHsp40 rescue: 271.4*; Sa RN4220 lethal: -1.5; DUSP3 inh: -13.3; Sa ugtP lethal: 9.1; Mtb hypoxia rep: -7.1; PriA SSB inh: -18.7

Results for Cc1cc([N+](=O)[O-])c(NCCN)c([N+](=O)[O-])c1 ?
PriA SSB inh: 2.0

What do the screens show for `Cc1ccc(S(=O)(=O)N2CCOCC2)cc1C(=O)Nc1nc(-c2cccnc2)cs1`?
PfHsp40 rescue: 0.2; Sa RN4220 lethal: 4.1; DUSP3 inh: -2.0; Sa ugtP lethal: 1.6; Mtb hypoxia rep: 5.0; PriA SSB inh: -11.9
